Source: the supplement of paper PMC10849652
Targets with a hit are over-represented here; the source holds about 7,900 in all. About 0.6% of all pairs of compound and target were hits.

compound: c1cn2cc(-c3ccc4cn[nH]c4c3)nc(Nc3ccc(N4CCOCC4)cc3)c2n1 [entospletinib]; experiment: log2 fold change, soluble protein after heating vs DMSO (PISA); higher = thermal stabilisation; K562 cells, 10 uM, 30 min; active = over 0.2 and 3.5 SD of the protein, either way, in both replicates (recomputed)
Outline: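 Values are thermal stability changes relative to control samples and are taken from duplicates. They are stated as log2 fold changes. Before quantification by TMTpro 16plex LC-MS/MS with equalised channel sums, K562 cells at 2×10^6 cells/mL were treated with 10 μM compound for 30 min, heated in aliquots for 3 min across 48°C-58°C, pooled, extracted in PBS with 0.5% NP-40 at 4°C, and centrifuged at 21,000xg for 90 min to give the soluble supernatant.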

Chain of UniProt Q14980 (Q14980 whole entry, looked up): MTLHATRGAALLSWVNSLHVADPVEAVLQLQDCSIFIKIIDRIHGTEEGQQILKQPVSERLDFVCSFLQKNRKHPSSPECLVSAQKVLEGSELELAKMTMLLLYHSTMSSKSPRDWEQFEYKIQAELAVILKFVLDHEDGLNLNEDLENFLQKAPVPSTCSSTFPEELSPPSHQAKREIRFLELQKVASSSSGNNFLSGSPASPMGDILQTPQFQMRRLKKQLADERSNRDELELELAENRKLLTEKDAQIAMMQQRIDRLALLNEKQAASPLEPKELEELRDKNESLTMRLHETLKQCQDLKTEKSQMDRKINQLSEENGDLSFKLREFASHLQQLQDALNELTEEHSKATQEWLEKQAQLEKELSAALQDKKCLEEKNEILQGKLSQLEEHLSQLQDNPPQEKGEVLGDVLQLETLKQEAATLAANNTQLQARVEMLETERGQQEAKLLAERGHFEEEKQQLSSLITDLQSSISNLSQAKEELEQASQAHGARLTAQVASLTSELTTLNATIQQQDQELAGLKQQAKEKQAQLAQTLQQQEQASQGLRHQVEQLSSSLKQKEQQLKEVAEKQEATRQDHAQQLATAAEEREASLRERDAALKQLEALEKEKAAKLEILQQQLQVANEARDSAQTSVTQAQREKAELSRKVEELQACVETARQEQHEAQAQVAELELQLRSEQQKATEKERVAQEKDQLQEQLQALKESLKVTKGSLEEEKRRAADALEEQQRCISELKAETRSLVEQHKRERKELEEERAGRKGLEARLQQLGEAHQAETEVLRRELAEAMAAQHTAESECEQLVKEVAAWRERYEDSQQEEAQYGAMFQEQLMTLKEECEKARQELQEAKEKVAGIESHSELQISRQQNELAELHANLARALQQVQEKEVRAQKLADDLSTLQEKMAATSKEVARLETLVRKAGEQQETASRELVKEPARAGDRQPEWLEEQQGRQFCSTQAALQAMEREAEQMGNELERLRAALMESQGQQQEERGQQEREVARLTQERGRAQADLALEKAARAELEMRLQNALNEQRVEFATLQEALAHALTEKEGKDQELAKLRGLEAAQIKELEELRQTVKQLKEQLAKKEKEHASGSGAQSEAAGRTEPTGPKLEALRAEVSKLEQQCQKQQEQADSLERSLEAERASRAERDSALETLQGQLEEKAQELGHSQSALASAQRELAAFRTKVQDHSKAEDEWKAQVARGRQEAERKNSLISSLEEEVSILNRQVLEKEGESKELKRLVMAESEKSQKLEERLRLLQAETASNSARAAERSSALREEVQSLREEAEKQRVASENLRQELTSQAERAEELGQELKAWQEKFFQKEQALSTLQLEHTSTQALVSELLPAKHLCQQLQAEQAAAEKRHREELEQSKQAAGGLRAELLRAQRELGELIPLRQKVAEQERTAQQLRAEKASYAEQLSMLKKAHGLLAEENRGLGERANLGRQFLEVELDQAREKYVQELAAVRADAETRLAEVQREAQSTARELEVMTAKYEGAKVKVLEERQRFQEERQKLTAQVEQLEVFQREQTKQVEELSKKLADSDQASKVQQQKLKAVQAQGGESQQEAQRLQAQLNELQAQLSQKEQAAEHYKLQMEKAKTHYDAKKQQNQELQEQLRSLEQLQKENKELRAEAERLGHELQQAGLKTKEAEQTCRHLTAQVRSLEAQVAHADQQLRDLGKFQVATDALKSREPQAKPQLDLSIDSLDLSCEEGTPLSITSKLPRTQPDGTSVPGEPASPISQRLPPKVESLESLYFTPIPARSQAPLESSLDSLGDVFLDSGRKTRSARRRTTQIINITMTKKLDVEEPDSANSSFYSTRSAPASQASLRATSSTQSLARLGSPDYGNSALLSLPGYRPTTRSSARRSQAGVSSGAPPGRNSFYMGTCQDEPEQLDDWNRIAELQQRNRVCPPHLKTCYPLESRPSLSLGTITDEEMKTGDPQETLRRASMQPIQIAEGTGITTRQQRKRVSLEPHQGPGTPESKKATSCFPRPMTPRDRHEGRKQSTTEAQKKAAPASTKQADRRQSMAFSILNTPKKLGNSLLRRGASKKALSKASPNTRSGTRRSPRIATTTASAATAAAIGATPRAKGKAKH
Chain of UniProt O15460 (O15460 whole entry, looked up): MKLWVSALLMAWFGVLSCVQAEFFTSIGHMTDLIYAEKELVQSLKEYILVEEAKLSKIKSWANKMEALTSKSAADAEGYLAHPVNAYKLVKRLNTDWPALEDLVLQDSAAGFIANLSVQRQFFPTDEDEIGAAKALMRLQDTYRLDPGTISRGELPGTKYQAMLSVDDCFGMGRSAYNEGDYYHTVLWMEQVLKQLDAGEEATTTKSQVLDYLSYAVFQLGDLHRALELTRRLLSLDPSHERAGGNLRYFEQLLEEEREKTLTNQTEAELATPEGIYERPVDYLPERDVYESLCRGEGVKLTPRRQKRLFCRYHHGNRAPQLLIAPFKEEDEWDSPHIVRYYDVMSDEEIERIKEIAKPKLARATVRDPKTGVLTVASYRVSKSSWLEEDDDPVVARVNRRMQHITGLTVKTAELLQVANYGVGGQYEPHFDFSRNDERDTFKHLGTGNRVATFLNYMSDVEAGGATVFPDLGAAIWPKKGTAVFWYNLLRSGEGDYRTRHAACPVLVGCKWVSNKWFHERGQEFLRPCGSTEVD
Chain of UniProt Q96BN8 (Q96BN8 whole entry, looked up): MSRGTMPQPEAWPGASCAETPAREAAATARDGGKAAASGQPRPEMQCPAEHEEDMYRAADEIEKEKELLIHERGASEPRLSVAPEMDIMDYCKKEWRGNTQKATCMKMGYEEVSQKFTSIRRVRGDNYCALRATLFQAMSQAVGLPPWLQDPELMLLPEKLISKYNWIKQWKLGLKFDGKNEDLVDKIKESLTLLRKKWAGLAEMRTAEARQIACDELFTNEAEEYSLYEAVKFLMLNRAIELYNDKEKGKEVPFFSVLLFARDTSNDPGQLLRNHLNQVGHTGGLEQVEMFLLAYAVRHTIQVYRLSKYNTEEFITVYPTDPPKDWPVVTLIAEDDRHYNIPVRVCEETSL
Chain of UniProt P04181 (P04181 whole entry, looked up): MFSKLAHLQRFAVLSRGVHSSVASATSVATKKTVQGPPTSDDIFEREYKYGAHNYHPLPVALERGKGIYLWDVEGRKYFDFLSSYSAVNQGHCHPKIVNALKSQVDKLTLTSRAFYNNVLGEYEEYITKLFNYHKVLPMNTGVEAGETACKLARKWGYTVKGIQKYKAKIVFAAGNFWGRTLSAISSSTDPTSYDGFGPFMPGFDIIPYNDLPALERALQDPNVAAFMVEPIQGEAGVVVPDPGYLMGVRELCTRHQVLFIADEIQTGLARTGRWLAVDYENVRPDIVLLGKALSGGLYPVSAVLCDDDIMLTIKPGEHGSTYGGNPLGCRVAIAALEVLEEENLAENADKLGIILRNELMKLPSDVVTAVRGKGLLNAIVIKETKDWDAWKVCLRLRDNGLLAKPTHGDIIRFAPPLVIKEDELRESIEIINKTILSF
Chain of UniProt Q96RE7 (Q96RE7 whole entry, looked up): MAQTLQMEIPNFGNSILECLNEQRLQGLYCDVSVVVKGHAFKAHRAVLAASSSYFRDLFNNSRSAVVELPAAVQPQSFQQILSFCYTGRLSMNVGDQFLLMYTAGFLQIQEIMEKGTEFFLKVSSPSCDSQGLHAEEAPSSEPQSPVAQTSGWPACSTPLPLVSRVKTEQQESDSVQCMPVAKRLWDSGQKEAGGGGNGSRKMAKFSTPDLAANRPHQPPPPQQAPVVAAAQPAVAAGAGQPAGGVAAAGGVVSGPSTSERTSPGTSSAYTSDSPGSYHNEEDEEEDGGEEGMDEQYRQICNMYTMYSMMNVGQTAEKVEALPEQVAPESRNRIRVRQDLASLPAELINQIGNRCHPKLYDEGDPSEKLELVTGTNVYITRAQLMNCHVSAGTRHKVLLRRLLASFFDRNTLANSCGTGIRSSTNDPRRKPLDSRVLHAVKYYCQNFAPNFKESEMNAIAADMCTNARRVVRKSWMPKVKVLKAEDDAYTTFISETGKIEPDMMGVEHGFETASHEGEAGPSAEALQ
Chain of UniProt Q9BT67 (Q9BT67 whole entry, looked up): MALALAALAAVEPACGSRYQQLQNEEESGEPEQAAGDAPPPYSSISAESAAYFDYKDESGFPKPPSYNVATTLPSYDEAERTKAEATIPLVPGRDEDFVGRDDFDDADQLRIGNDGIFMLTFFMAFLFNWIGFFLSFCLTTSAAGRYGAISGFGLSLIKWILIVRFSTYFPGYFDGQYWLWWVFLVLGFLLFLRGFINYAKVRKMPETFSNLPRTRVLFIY
Chain of UniProt P49321 (P49321 whole entry, looked up): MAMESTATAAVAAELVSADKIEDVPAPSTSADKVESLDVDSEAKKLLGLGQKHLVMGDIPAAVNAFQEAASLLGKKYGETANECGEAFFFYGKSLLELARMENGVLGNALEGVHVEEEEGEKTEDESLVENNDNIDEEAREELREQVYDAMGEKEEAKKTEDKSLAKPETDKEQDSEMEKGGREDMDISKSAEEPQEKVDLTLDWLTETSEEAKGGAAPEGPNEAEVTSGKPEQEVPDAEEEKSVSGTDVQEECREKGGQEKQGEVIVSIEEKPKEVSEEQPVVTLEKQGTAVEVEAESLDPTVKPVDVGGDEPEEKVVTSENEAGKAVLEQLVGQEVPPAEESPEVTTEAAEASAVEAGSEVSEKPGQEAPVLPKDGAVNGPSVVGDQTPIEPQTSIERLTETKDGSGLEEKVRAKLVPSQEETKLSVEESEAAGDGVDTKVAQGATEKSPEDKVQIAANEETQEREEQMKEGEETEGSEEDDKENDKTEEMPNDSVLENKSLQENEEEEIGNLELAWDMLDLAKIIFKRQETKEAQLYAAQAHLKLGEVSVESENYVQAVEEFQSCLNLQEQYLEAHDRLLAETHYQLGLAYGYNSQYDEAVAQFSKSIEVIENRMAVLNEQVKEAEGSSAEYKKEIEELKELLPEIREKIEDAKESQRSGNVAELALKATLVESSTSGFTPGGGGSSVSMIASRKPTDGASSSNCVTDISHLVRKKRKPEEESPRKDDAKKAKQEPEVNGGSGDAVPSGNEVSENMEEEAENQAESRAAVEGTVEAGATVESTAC

log2 fold change, inactive:
NASP (UniProt P49321) -0.007
NME2P1 (UniProt O60361) -0.571
NFYB (UniProt P25208) 0.04
MITF (UniProt O75030) -0.085
NUP210 (UniProt Q8TEM1) -0.125
OGFR (UniProt Q9NZT2) -0.008
NNMT (UniProt P40261) 0.042
MRPS16 (UniProt Q9Y3D3) 0.051
NPM3 (UniProt O75607) 0.008
OTULIN (UniProt Q96BN8) 0.1
NCOA7 (UniProt Q8NI08) 0.003
PAK1 isoform 2 (UniProt Q13153) -0.02
NTMT1 (UniProt Q9BV86) 0.118
NAPG (UniProt Q99747) 0.037
NDUFB10 (UniProt O96000) 0.003
NUMA1 (UniProt Q14980) 0.049
P4HA2 (UniProt O15460) 0.021
MRPL47 (UniProt Q9HD33) -0.116
NSMCE2 (UniProt Q96MF7) -0.052
NEDD4L (UniProt Q96PU5) 0.046
MRPS26 (UniProt Q9BYN8) 0.078
NDUFS4 (UniProt O43181) 0.069
NQO1 (UniProt P15559) -0.101
MITD1 (UniProt Q8WV92) -0.133
OAT (UniProt P04181) -0.012
MRPS5 (UniProt P82675) 0.044
MORC3 (UniProt Q14149) -0.088
NDFIP1 (UniProt Q9BT67) -0.003
MRPS9 (UniProt P82933) 0.087
MYLK (UniProt Q15746) -0.041
NECTIN2 isoform 2 (UniProt Q92692) -0.003
NCL (UniProt P19338) 0.102
NACC1 (UniProt Q96RE7) -0.019
MRPS12 (UniProt O15235) 0.15
